Experimental data taken from PubChem BioAssay (EPA / NIEHS).
Records with an inconclusive call do not appear. Active and inactive are the calls of the source. How the source made its calls, unless noted: active means hit-call score of the fitted dose curve at least 0.9, where 1 is the maximum; inactive means score below 0.9.

Tests used:
[1] = ATG_TCF_b_cat_CIS: Attagene CIS-FACTORIAL HepG2 Assay for human T-Cell-Factor with beta-catenin (TCF/b-cat) (AID 2282965); settings: HepG2 TCF/beta-catenin cis-reporter transcription, actives raise or lower the signal
Procedure, shortened: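 Endogenous TCF/LEF activity read as reporter transcript level via RT-PCR and capillary electrophoresis fluorescence in transfected HepG2, 24 h exposure; gain or loss of signal fitted against DMSO controls.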

[2] = ATG_TAL_CIS: Attagene CIS-FACTORIAL HepG2 Assay for human TAL Basal Promoter (AID 2282966); settings: HepG2 Attagene cis-factorial TAL promoter reporter; actives raise or lower the signal;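 further: background control endpoint measuring basal TAL promoter reporter mRNA not a specific factor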
Procedure, shortened: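 Endogenous transcription-factor activity is sensed in HepG2 cells through transfected cis-promoter reporter constructs. After 24 h dosing, reporter transcripts are quantified by RT-PCR and capillary electrophoresis. Gain or loss of signal is fitted relative to DMSO.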

[3] = ATG_TGFb_CIS: Attagene CIS-FACTORIAL HepG2 Assay for human Transforming Growth Factor (TGF) (AID 2282967); settings: HepG2 Attagene CIS TGFb reporter, mRNA transcription; actives raise or lower the signal
Procedure, shortened: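 Transcript-level reporter readout: HepG2 transfectants, 24 h exposure, RNA to cDNA, reporter-specific PCR, fluorescent primer extension, capillary sizing against ROX standards. Gain- or loss-of-signal relative to DMSO.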

[4] = ATG_VDRE_CIS: Attagene CIS-FACTORIAL HepG2 Assay for human Vitamin D Receptor Element (VDRE) (AID 2282968); settings: HepG2 VDRE cis-reporter transcription, actives raise or lower the signal
Procedure, shortened: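 Readout is VDRE-driven reporter mRNA reflecting endogenous factor activity in human HepG2 cells, sampled 24 h post-dose. Quantification used labelled RT-PCR products separated by capillary electrophoresis; bidirectional analysis relative to DMSO.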

[5] = biological target: Steroid hormone receptor ERR1 (Homo sapiens) (UniProt P11474); test: ATG_ERRa_TRANS: Attagene TRANS-FACTORIAL HepG2 Assay for human Estrogen-Related Receptor alpha (ERRa) (AID 2282971; active means hit-call score of the fitted dose curve at least 0.9, where 1 is the maximum); settings: HepG2 Attagene TRANS reporter, ERRa transactivation
Procedure, shortened: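 HepG2 cells were transiently transfected with multiple GAL4-UAS reporter units, then dosed with compound for 24 h. Total RNA was reverse-transcribed, reporter cDNA PCR-amplified and fluorescently labelled, and fragments resolved by capillary electrophoresis; induction was compared with DMSO.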

[6] = ATG_M_19_TRANS: Attagene TRANS-FACTORIAL HepG2 Assay for M19 Transcription Factor (Internal Marker) (AID 2282974; active means hit-call score of the fitted dose curve at least 0.9, where 1 is the maximum); settings: HepG2 Attagene TRANS-FACTORIAL M19 internal marker reporter
Procedure, shortened: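 Fluorescence of 6-FAM-labelled reporter cDNA fragments, separated by capillary electrophoresis, served as the readout. These derived from HepG2 cells carrying transfected GAL4-UAS reporter units after 24 h dosing, with DMSO as negative control.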

[7] = biological target: X-box-binding protein 1 (Homo sapiens) (UniProt P17861); test: ATG_Xbp1_CIS: Attagene CIS-FACTORIAL HepG2 Assay for human X-box Binding Protein 1 (XBP1) (AID 2282972); settings: HepG2 XBP1 cis-element reporter, Attagene multiplex; actives raise or lower the signal
Procedure, shortened: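 Changes in reporter transcript abundance, read by RT-PCR and capillary electrophoresis, reflect endogenous transcription factor activity. Transfected HepG2 cells received compound for 24 hours; DMSO defined baseline for bidirectional analysis.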

[8] = biological target: Estrogen receptor (Homo sapiens) (UniProt P03372); test: ATG_ERa_TRANS: Attagene TRANS-FACTORIAL HepG2 Assay for human Estrogen Receptor alpha (ERa) (AID 2282970; active means hit-call score of the fitted dose curve at least 0.9, where 1 is the maximum); settings: HepG2 Attagene TRANS ERa GAL4 reporter, mRNA
Procedure, shortened: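 Transfected HepG2 cells carrying GAL4-UAS-driven reporter units were dosed for 24 hours. Total RNA was reverse-transcribed, reporter sequences PCR-amplified, FAM-labelled, HpaI-digested and resolved by capillary electrophoresis. Increases over DMSO control defined activity.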

[9] = ATG_GAL4_TRANS: Attagene TRANS-FACTORIAL HepG2 Assay for GAL4 (Internal Marker) (AID 2282976; active means hit-call score of the fitted dose curve at least 0.9, where 1 is the maximum); settings: HepG2 Attagene TRANS GAL4 internal marker reporter
Procedure, shortened: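 Fluorescence from capillary electrophoresis of labelled RT-PCR products quantifies reporter mRNA induction after 24 h dosing of HepG2 cells carrying transfected GAL4-UAS reporter transcription units. Vehicle DMSO serves as baseline.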

Measured: AC50

Sequence of Steroid hormone receptor ERR1 (Homo sapiens) (P11474 whole entry, looked up, the tested form may be a part): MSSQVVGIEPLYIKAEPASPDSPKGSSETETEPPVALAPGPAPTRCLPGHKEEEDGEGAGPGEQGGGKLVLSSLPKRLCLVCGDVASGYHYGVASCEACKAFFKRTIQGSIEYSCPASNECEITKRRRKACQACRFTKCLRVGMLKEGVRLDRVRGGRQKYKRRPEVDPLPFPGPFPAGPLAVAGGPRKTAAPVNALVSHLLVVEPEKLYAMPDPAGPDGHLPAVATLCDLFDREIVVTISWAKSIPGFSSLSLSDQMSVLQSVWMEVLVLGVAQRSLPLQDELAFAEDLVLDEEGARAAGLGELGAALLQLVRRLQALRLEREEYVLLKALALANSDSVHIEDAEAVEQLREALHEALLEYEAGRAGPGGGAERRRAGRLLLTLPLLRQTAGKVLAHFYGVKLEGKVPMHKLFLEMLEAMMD
Sequence of X-box-binding protein 1 (Homo sapiens) (P17861 whole entry, looked up): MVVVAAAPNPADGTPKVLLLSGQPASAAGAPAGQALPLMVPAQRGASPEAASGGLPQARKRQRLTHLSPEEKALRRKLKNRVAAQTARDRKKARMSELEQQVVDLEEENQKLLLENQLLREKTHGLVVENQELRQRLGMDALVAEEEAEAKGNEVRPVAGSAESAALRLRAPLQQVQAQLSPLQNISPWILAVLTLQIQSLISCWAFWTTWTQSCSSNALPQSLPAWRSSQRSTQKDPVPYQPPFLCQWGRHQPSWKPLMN
Sequence of Estrogen receptor (Homo sapiens) (P03372 whole entry, looked up, the tested form may be a part): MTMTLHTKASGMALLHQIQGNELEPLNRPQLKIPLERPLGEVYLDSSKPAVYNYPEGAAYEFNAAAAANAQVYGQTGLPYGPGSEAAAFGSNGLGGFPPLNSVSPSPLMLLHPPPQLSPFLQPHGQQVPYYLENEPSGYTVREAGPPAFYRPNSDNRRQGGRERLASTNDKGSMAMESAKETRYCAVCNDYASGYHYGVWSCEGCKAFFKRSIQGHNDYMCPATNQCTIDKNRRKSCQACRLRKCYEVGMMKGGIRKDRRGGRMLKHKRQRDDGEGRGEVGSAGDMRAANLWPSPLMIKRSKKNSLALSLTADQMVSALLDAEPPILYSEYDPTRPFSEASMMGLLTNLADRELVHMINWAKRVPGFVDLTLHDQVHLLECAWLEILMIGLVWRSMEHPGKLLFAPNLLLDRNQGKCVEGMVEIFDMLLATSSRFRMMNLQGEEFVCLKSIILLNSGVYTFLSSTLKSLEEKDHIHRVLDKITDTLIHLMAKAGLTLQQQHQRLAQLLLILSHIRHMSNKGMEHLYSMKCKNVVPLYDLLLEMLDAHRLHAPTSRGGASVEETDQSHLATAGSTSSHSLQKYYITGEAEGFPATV

O=C(F)C1(F)C(F)(F)C(F)(F)C(F)(F)C(F)(F)C1(F)F
not listed: [7] | [8] | [9]
inactive: all other assays above

CCC(C)CO (stereo unspecified)
not listed: [8] | [9]
inactive: all other assays above

O=S(=O)(O)CCC(F)(F)C(F)(F)C(F)(F)C(F)(F)C(F)(F)C(F)(F)C(F)(F)C(F)(F)F
not listed: [5] | [6]
inactive: all other assays above

COC(=O)c1ccc(C=O)cc1
not listed: [5]
inactive: all other assays above

Cc1cc(C)c(O)c(C(C)(C)C)c1
active: [4] 25.9 µM
inactive: [1] | [2] | [3] | [7]

C=C(C)C(=O)OCC(F)(F)C(F)(F)C(F)(F)C(F)F
not listed: [5]
inactive: all other assays above

O=C(O)C(F)(F)C(F)(F)C(F)(F)OC(F)(C(F)(F)F)C(F)(F)F
active: [1] 285 µM
not listed: [5]
inactive: all other assays above

NCC(F)(F)C(F)(F)C(F)(F)C(F)(F)C(F)(F)C(F)(F)F
not listed: [5] | [6] | [7]
inactive: all other assays above

CCOC(=O)CCC(C)=O
not listed: [5]
inactive: all other assays above

OCC(F)(F)C(F)(F)C(F)(F)C(F)(F)C(F)(F)C(F)(F)C(F)(F)C(F)(F)CO
not listed: [6] | [8]
inactive: all other assays above

Brc1nc2ccccc2s1
not listed: [5]
inactive: all other assays above

OCC(F)(F)C(F)(F)C(F)(F)CO
not listed: [6] | [7] | [8]
inactive: all other assays above

O=C(O)C(F)(F)C(F)(F)C(F)(F)C(F)(F)C(F)(F)C(F)(F)C(F)F
active: [8] 41.4 µM
inactive: [1] | [2] | [3] | [4] | [9]

CCN(CC)c1ccc(N=Nc2ccccc2)cc1
active: [4] 7.19 µM
inactive: [1] | [2] | [3] | [8] | [6]

CCN(CC)c1ccc(C=O)cc1
inactive: [1] | [2] | [3] | [7]
active: [4] 163 µM

CC(C)(C)c1cc(CCC(=O)OCC(COC(=O)CCc2cc(C(C)(C)C)c(O)c(C(C)(C)C)c2)(COC(=O)CCc2cc(C(C)(C)C)c(O)c(C(C)(C)C)c2)COC(=O)CCc2cc(C(C)(C)C)c(O)c(C(C)(C)C)c2)cc(C(C)(C)C)c1O
inactive: [1] | [2] | [3] | [4] | [7]

CCOC(C=C(C)CCC=C(C)C)OCC
active: [4] 49.7 µM
not listed: [5]
inactive: all other assays above

NS(=O)(=O)C(F)(F)C(F)(F)C(F)(F)C(F)(F)C(F)(F)C(F)(F)F
active: [3] 54.4 µM | [4] 36.4 µM
inactive: [1] | [2] | [7]

O=C(O)C(F)(F)C(F)(F)C(F)(F)OC(F)(F)F
not listed: [5] | [8]
inactive: all other assays above

OCC1CCCO1 (stereo unspecified)
inactive: [1] | [2] | [3] | [4] | [7]

Nc1cc([N+](=O)[O-])cc(Cl)c1O
not listed: [5] | [8]
inactive: all other assays above

c1ccc(C[P+](c2ccccc2)(c2ccccc2)c2ccccc2)cc1
active: [7] 53.4 µM
not listed: [5] | [8]
inactive: all other assays above

O=C(Cl)c1ccc(Cl)cc1Cl
not listed: [5] | [8] | [9]
inactive: all other assays above

Nc1cccnc1N
not listed: [5] | [8]
inactive: all other assays above

C#CC(O)CCC (stereo unspecified)
not listed: [5] | [8]
inactive: all other assays above

Cc1cnccn1
not listed: [5] | [8]
inactive: all other assays above

CNS(=O)(=O)C(F)(F)C(F)(F)C(F)(F)C(F)(F)C(F)(F)C(F)(F)C(F)(F)C(F)(F)F
not listed: [5] | [8] | [9]
inactive: all other assays above

Cc1cccc(C)n1
not listed: [5] | [8]
inactive: all other assays above

C=CCOC(=O)CC(C)C
not listed: [5] | [8]
inactive: all other assays above

CO[Si](C)(CCC(F)(F)C(F)(F)C(F)(F)C(F)(F)C(F)(F)C(F)(F)F)OC
not listed: [5] | [8] | [9]
inactive: all other assays above

CCN=c1cc2oc3cc(NCC)c(C)cc3c(-c3ccccc3C(=O)OCC)c-2cc1C
active: [1] 7.34 µM | [7] 11.1 µM
inactive: [2] | [3] | [4]

CCCCOC(=O)[C@H](C)O
not listed: [5] | [8]
inactive: all other assays above

CCc1ccc(C)nc1
not listed: [5] | [8]
inactive: all other assays above

O=c1[nH]cccc1O
not listed: [5] | [8]
inactive: all other assays above

Cc1ccc2c(c1)OCC(=O)CO2
not listed: [5] | [8] | [9]
inactive: all other assays above

CN(N=O)C(=O)N[C@@H]1[C@@H](O)[C@H](O)[C@@H](CO)O[C@@H]1O
not listed: [5] | [8] | [9]
inactive: all other assays above

Cc1ccc(O)cn1
not listed: [5] | [8]
inactive: all other assays above

C[Si](C)O[Si](C)C
not listed: [5] | [8]
inactive: all other assays above

CO[Si](CCCOCC1CO1)(OC)OC (stereo unspecified)
inactive: [1] | [2] | [3] | [4] | [7]

C=CC(=O)OCC(F)(F)C(F)(F)C(F)(F)COC(=O)C=C
active: [1] 19.8 µM | [4] 20.7 µM
inactive: [2] | [3] | [7]

CC1=CCC2C(=O)OC(=O)C2C1 (stereo unspecified)
not listed: [5] | [8] | [9]
inactive: all other assays above

O=C1c2ccccc2C(=O)c2c(Cl)cccc21
not listed: [5] | [8]
inactive: all other assays above

NC(=O)C(F)(F)C(F)(F)C(F)(F)C(F)(F)C(F)(F)C(F)(F)C(F)(F)F
not listed: [5] | [8] | [9]
inactive: all other assays above

O=C(Cl)C(F)(F)C(F)(F)C(F)(F)C(F)(F)C(F)(F)C(F)(F)C(F)(F)F
inactive: [1] | [2] | [3] | [4] | [7]

CCN(CCO)S(=O)(=O)C(F)(F)C(F)(F)C(F)(F)C(F)(F)C(F)(F)C(F)(F)C(F)(F)C(F)(F)F
active: [7] 29.8 µM
inactive: [1] | [2] | [3] | [4]

CC(C)CCCC(C)CCO (stereo unspecified)
not listed: [5] | [8]
inactive: all other assays above

OCCC(O)CO (stereo unspecified)
not listed: [5] | [8]
inactive: all other assays above

CCCCOC(=O)C(C)O (stereo unspecified)
not listed: [5] | [8]
inactive: all other assays above

O=c1cccc[nH]1
not listed: [5] | [8] | [9]
inactive: all other assays above

CC(=O)C=O
not listed: [5] | [8]
inactive: all other assays above

O=C1C=CC(=O)N1c1ccc(Cc2ccc(N3C(=O)C=CC3=O)cc2)cc1
active: [2] 56.8 µM | [3] 41.6 µM | [7] 42.6 µM
inactive: [1] | [4] | [6] | [9]

COCCOCCC[Si](C)(O[Si](C)(C)C)O[Si](C)(C)C
active: [1] 33.4 µM | [4] 2.56 µM | [7] 2.99 µM
inactive: [2] | [3] | [6]

C=C(C)CCCC
not listed: [5] | [8]
inactive: all other assays above

O=S(=O)(O)CCC(F)(F)C(F)(F)C(F)(F)C(F)(F)F
not listed: [5] | [8] | [9]
inactive: all other assays above

CCCCCCCCn1sc(Cl)c(Cl)c1=O
inactive: [1] | [2] | [3] | [4] | [9]

CC(C)C(=O)OCc1ccccc1
not listed: [5] | [7] | [8]
inactive: all other assays above

O=C(O)CCC(F)(F)C(F)(F)C(F)(F)F
not listed: [5] | [6] | [8]
inactive: all other assays above

C=CC(=O)OCCC(F)(F)C(F)(F)C(F)(F)C(F)(F)F
not listed: [5] | [6] | [8]
inactive: all other assays above

Cc1cc(=O)[nH]c(C(C)C)n1
not listed: [5] | [6] | [8]
inactive: all other assays above

O=C=NCc1cccc(CN=C=O)c1
not listed: [5] | [6] | [8]
inactive: all other assays above

Oc1ccc(C2(c3ccc(O)c(C4CCCCC4)c3)CCCCC2)cc1C1CCCCC1
inactive: [3] | [9]
active: [1] 33.4 µM | [2] 17.9 µM | [4] 0.619 µM | [7] 6.08 µM

CCCCCCCC/C=C\CCCCCCCC(=O)OCC(O)CO (stereo unspecified)
inactive: [1] | [2] | [3] | [4] | [9]

NC(O)(C(F)(F)F)C(F)(F)F
not listed: [5] | [6] | [8]
inactive: all other assays above
